Test results reported in the supplement of paper PMC3414501.
Counter-ions that a name gives are not always drawn.

test system: S. cerevisiae NKY1551 his4x/his4B, sporulating; experiment: HIS4 meiotic recombination assay sensitivity score (z-score vs DMSO controls); higher = stronger inhibition of sporulation/recombination, active = hit call of the paper;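 active = HIS4 sensitivity z-score above 5 vs DMSO controls; inactive = score 5 or below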
Description: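 NIH Clinical Collection compounds were added 1:100 from stock (about 100 µM final) to S. cerevisiae. Growth: average doubling time (AvgG) over 24 h of BY4741 (wild-type) or AD1-9 (drug-efflux-pump deficient) in rich media. HIS4: the his4x/his4B heteroallelic recombination reporter strain (SK1) was sporulated 5 h with compound at 30°C, then colony density was read on -his plates after 48 h. Sensitivity score = (compound − mean of 8 DMSO controls)/SD of DMSO controls. Hit cutoffs are >2 for growth and >5 for sporulation.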

Structure (SMILES)	HIS4 meiotic recombination assay sensitivity score
CS(=O)(=O)c1ccc(C2=C(c3ccccc3)C(=O)OC2)cc1 [Rofecoxib] (stock concentration (mM, diluted 1:100): 10)	-1.67 (inactive)
COc1ccc(/C=C/C(=O)Nc2ccccc2C(=O)O)cc1OC [Tranilast] (stock concentration (mM, diluted 1:100): 10)	0.1 (inactive)
COc1ccccc1N1CCN(CCCNc2cc(=O)n(C)c(=O)n2C)CC1 [Urapidil hydrochloride] (stock concentration (mM, diluted 1:100): 10)	-0.7 (inactive)
CCN(CC)CC1CCCCN1CC(=O)N1c2ccccc2C(=O)Nc2cccnc21 (stereo not given) [Otenzepad] (stock concentration (mM, diluted 1:100): 10)	-0.63 (inactive)
Cc1ncc([N+](=O)[O-])n1CCO [Metronidazole] (stock concentration (mM, diluted 1:100): 10)	0.15 (inactive)
O=C(O)Cc1ccccc1Nc1c(Cl)cccc1Cl [Diclofenac] (stock concentration (mM, diluted 1:100): 10)	0.28 (inactive)
CNCC[C@@H](Oc1ccccc1C)c1ccccc1 [Atomexetine hydrochloride] (stock concentration (mM, diluted 1:100): 8.7)	10.1 (active)
CN(C)CC[C@@H](c1ccc(Cl)cc1)c1ccccn1 [Dexchlorpheniramine maleate] (stock concentration (mM, diluted 1:100): 7)	2.35 (inactive)
C#C[C@]1(O)CC[C@H]2[C@@H]3[C@H](C)CC4=C(CCC(=O)C4)[C@H]3CC[C@@]21C [Tibolone] (stock concentration (mM, diluted 1:100): 10)	1.06 (inactive)
O=C(CCNNC(=O)c1ccncc1)NCc1ccccc1 [Nialamide] (stock concentration (mM, diluted 1:100): 10)	-1.89 (inactive)
O=C1CC2(CCCC2)CC(=O)N1CCNCC1COc2ccccc2O1 (stereo not given) (stock concentration (mM, diluted 1:100): 10)	-0.57 (inactive)
CN1CCCCC1CCN1c2ccccc2Sc2ccc([S+](C)[O-])cc21 (stereo not given) [Mesoridazine] (stock concentration (mM, diluted 1:100): 10)	-1.59 (inactive)
C#C[C@]1(O)CC[C@H]2[C@@H]3CCc4cc(OC)ccc4[C@H]3CC[C@@]21C [Mestranol] (stock concentration (mM, diluted 1:100): 10)	-0.79 (inactive)
Fc1ccc([C@@H]2CCNC[C@H]2COc2ccc3c(c2)OCO3)cc1 [Paroxetine] (stock concentration (mM, diluted 1:100): 8.8)	9.22 (active)
COc1ccc(CN2CCN(C(c3ccc(F)cc3)c3ccc(F)cc3)CC2)c(OC)c1OC [Lomerizine dihydrochloride] (stock concentration (mM, diluted 1:100): 8.7)	-0.52 (inactive)
OCCOCCN1CCN(C2=Nc3ccccc3Sc3ccccc32)CC1 [Quetiapine hemifumarate] (stock concentration (mM, diluted 1:100): 7.7)	5.3 (active)
CCN1CCC[C@H]1CNC(=O)c1c(O)c(Cl)cc(Cl)c1OC [Raclopride] (stock concentration (mM, diluted 1:100): 10)	-0.66 (inactive)
CCCCc1nc(Cl)c(CO)n1Cc1ccc(-c2ccccc2-c2nnn[nH]2)cc1 [Losartan potassium] (stock concentration (mM, diluted 1:100): 9.2)	-1.2 (inactive)
Nc1[nH]c(=O)ncc1F [5-Fluorocytosine] (stock concentration (mM, diluted 1:100): 10.5)	-1.29 (inactive)
O=C1[C@H]2CCCC[C@H]2C(=O)N1CCCCN1CCN(c2nsc3ccccc23)CC1 [Perospirone hydrochloride] (stock concentration (mM, diluted 1:100): 9.4)	-2.62 (inactive)

Structure (SMILES)	HIS4 meiotic recombination assay sensitivity score
CC(=O)OCC(CCn1cnc2cnc(N)nc21)COC(C)=O [Famciclovir] (stock concentration (mM, diluted 1:100): 10)	-0.43 (inactive)
Cc1nc(=O)c2cc(CN(C)c3ccc(C(=O)N[C@@H](CCC(=O)O)C(=O)O)s3)ccc2[nH]1 [Raltitrexed] (stock concentration (mM, diluted 1:100): 10)	-0.01 (inactive)
O=C(O)c1cc(/N=N/c2ccc(S(=O)(=O)Nc3ccccn3)cc2)ccc1O [Sulfasalazine] (stock concentration (mM, diluted 1:100): 10)	-0.54 (inactive)
COC(=O)C1=C(C)NC(C)=C(C(=O)OC2CCCN(Cc3ccccc3)C2)C1c1cccc([N+](=O)[O-])c1 (stereo not given) [Benidipine hydrochloride] (stock concentration (mM, diluted 1:100): 6)	-1.2 (inactive)
O=C(CCCN1CCC(O)(c2ccc(Cl)cc2)CC1)c1ccc(F)cc1 [Haloperidol] (stock concentration (mM, diluted 1:100): 10)	7.67 (active)
CN1CCN(c2nc3cc(C(F)(F)F)ccc3n3cccc23)CC1 (stock concentration (mM, diluted 1:100): 10)	-0.17 (inactive)
COC1=C(OC)C(=O)C(CCCCCCCCCCO)=C(C)C1=O [Idebenone] (stock concentration (mM, diluted 1:100): 10.2)	-0.57 (inactive)
COc1cccc2c1C(=O)c1c(O)c3c(c(O)c1C2=O)C[C@@](O)(C(=O)CO)C[C@@H]3O[C@H]1C[C@H](N)[C@@H](O)[C@H](C)O1 [Epirubicin hydrochloride] (stock concentration (mM, diluted 1:100): 9.4)	-1.39 (inactive)
CC[N+](C)(CC)CCOC(=O)C(O)(c1ccccc1)C1CCCCC1 (stereo not given) [Oxyphenonium bromide] (stock concentration (mM, diluted 1:100): 10)	1.35 (inactive)
CCOc1cc(CC(=O)N[C@@H](CC(C)C)c2ccccc2N2CCCCC2)ccc1C(=O)O [Repaglinide] (stock concentration (mM, diluted 1:100): 10)	0.84 (inactive)
CN(CCCN1c2ccccc2CCc2ccccc21)CC(=O)c1ccc(Cl)cc1 [Lofepramine] (stock concentration (mM, diluted 1:100): 10)	3.17 (inactive)
CCCN1CCCC[C@H]1C(=O)Nc1c(C)cccc1C [Ropivacaine hydrochloride] (stock concentration (mM, diluted 1:100): 7.7)	2.62 (inactive)
Clc1ccc2c(c1)CCc1cccnc1C2=C1CCNCC1 [Desloratadine] (stock concentration (mM, diluted 1:100): 10)	1.24 (inactive)
Nc1ccc2cn[nH]c2c1 [6-Aminoindazole] (stock concentration (mM, diluted 1:100): 10)	-0.24 (inactive)
COc1ccc2[nH]c([S+]([O-])Cc3ncc(C)c(OC)c3C)nc2c1 (stereo not given) [Omeprazole] (stock concentration (mM, diluted 1:100): 10)	-1.05 (inactive)
CCc1nn(CCCN2CCN(c3cccc(Cl)c3)CC2)c(=O)n1CCOc1ccccc1 [Nefazodone] (stock concentration (mM, diluted 1:100): 9.3)	3 (inactive)
NC(=O)c1cccnc1 [Nicotinamide] (stock concentration (mM, diluted 1:100): 10)	0.03 (inactive)
CCN1CCCC1CNC(=O)c1cc(S(=O)(=O)CC)c(N)cc1OC (stereo not given) [Amisulpride] (stock concentration (mM, diluted 1:100): 10)	-0.66 (inactive)
CC1(C)C[C@@H]1C(=O)N/C(=C\CCCCSC[C@H](N)C(=O)O)C(=O)O [Cilastatin] (stock concentration (mM, diluted 1:100): 9.4)	-0.68 (inactive)
COc1ccccc1OCCNCC(O)COc1cccc2[nH]c3ccccc3c12 (stereo not given) [Carvedilol] (stock concentration (mM, diluted 1:100): 10)	0.66 (inactive)
